Experimental data published in the supplement of paper PMC10849652.
Of roughly 8,800 targets only a part is listed; those with a hit were picked by preference. About 0.5% of all pairs of compound and target were hits. Unmarked numbers belong to inactive results.

Assays:
Test in all cases: log2 fold change, soluble protein after heating vs DMSO (PISA); higher = thermal stabilisation; K562 lysate, 10 uM; active = over 0.2 and 3.5 SD of the protein, either way, in both replicates (recomputed)
erlotinib = compound: C#Cc1cccc(Nc2ncnc3cc(OCCOC)c(OCCOC)cc23)c1 [erlotinib]
How it was run: (§1)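 To prepare the extract, K562 pellets were dounce-homogenised in PBS pH 7.4 with 1 mM MgCl2, giving crude material at 1 mg/mL protein. This was treated with 10 μM compound for 30 min, then heated in aliquots for 3 min over 48°C-58°C before pooling and addition of NP-40 to 0.5% at 4°C. Centrifugation at 21,000xg for 90 min left soluble protein in the supernatant, which TMTpro 16plex LC-MS/MS quantified with equalised channel sums. Results are log-two fold changes in thermal stability compared with solvent controls, from duplicates.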

[1] = compound: C/C(=N\NC(=O)C1=CC(=CC=C1)S(=O)(=O)N2CCOCC2)/C3=C(C=CC(=C3)Cl)O
How it was run: as §1

[2] = compound: C1=CC(=CC=C1C2=NC3=C(N2)C=C(C=C3)C(=O)N)OC4=CC=C(C=C4)Cl
How it was run: as §1

[3] = compound: C1=CC2=C(C=CC(=C2)/C=C\3/C(=O)NC(=NCC4=CC=CS4)S3)N=C1
How it was run: as §1

[4] = compound: C1=CC2=NC=CN=C2C=C1/C=C/3\C(=O)NC(=O)S3
How it was run: as §1

[5] = compound: C1=CC=C(C=C1)C2=NC(=C(N2)C3=CC=NC=C3)C4=CC(=C(C=C4)Cl)O
How it was run: as §1

[6] = compound: C1=CC=C2C(=C1)C3=NNC4=CC=CC(=C43)C2=O
How it was run: as §1

[7] = compound: C1CCN(C1)C(=O)NC2=CC=CC(=C2)NC3=NC=C(C(=N3)NCCC4=CN=CN4)Br
How it was run: as §1

[8] = compound: C1CN(CCC1(CC2=CC=C(C=C2)Cl)N)C3=NC=NC4=C3C=CN4
How it was run: as §1

IRAK-1-4 Inhibitor I = compound: C1COCCN1CCN2C3=CC=CC=C3N=C2NC(=O)C4=CC(=CC=C4)[N+](=O)[O-] [IRAK-1-4 Inhibitor I]
How it was run: as §1

ibrutinib = compound: C=CC(=O)N1CCC[C@@H](n2nc(-c3ccc(Oc4ccccc4)cc3)c3c(N)ncnc32)C1 [ibrutinib]
How it was run: as §1

[9] = compound: CC(=O)c1cnc2ccc(-c3cc(Cl)c(O)c(Cl)c3)nc2c1N[C@H]1CC[C@H](CN(C)C)CC1
How it was run: as §1

ralimetinib = compound: CC(C)(C)Cn1c(N)nc2ccc(-c3[nH]c(C(C)(C)C)nc3-c3ccc(F)cc3)nc21 [ralimetinib]
How it was run: as §1

[10] = compound: CC(C)(O)CC(=O)NCCn1ccc2ncnc(Nc3ccc(Oc4cccc(C(F)(F)F)c4)c(Cl)c3)c21
How it was run: as §1

[11] = compound: CC(C)C1=C2N=C(C=C(N2N=C1)NCC3=CC=CC=C3)NCCCCCCN
How it was run: as §1

[12] = compound: CC1=C(C(CC(=O)N1)C2=CC=C(C=C2)C(F)(F)F)C(=O)NC3=C(C=C4C(=C3)C=NN4)F
How it was run: as §1

[13] = compound: CC1=C(C2=C(C=C1)C(=O)C3=CC=CC=C3N2CCCN)C
How it was run: as §1

[14] = compound: CC1=C(C=C(C=C1)NC(=O)C2=CC(=CC=C2)C(C)(C)C#N)NC3=CC4=C(C=C3)N=CN(C4=O)C
How it was run: as §1

[15] = compound: CC1=C(C=C(C=C1)NC(=O)C2=CC(=CC=C2)N(C)C)NC(=O)C3=CC=C(C=C3)O
How it was run: as §1

[16] = compound: CC1=CC=C(C=C1)SC2=C3C=C(SC3=CN=C2)C(=O)N
How it was run: as §1

Sequence of UniProt Q9NXV6 (Q9NXV6 whole entry, looked up): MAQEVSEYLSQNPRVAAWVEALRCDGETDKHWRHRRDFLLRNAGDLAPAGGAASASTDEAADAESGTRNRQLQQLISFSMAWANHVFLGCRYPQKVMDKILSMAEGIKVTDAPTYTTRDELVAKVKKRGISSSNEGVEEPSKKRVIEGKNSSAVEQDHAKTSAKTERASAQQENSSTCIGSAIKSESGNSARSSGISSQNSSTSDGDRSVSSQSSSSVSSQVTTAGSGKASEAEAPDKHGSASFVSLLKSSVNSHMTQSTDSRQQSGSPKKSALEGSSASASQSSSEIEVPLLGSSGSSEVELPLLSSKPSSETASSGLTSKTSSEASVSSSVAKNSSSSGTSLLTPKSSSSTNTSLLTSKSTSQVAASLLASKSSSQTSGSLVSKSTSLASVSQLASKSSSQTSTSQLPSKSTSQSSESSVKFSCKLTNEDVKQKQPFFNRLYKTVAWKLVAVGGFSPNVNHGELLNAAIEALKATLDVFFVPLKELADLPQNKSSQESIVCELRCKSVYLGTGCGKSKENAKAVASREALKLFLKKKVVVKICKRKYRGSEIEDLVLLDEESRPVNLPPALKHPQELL
Sequence of UniProt Q9Y6H1 (Q9Y6H1 whole entry, looked up): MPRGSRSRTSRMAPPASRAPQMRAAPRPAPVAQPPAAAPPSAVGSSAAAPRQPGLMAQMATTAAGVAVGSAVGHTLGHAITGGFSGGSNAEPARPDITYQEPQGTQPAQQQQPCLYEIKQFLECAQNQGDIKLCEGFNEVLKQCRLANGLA
Sequence of UniProt O00311 (O00311 whole entry, looked up): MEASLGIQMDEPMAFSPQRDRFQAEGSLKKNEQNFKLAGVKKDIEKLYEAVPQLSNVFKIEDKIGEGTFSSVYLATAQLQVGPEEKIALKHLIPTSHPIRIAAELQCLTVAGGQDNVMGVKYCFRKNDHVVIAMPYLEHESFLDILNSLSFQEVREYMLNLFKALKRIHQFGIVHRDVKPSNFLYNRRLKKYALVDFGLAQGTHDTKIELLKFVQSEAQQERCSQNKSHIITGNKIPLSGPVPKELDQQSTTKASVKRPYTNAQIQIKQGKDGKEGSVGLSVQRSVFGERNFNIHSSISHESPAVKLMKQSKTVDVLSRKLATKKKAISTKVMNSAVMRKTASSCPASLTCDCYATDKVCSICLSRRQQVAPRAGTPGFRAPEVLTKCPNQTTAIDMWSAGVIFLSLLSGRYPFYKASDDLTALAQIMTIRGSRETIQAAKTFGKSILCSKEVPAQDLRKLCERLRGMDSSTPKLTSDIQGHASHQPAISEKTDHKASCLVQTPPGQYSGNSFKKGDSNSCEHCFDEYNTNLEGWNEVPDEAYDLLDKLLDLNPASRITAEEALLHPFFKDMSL
Sequence of UniProt O75419 (O75419 whole entry, looked up): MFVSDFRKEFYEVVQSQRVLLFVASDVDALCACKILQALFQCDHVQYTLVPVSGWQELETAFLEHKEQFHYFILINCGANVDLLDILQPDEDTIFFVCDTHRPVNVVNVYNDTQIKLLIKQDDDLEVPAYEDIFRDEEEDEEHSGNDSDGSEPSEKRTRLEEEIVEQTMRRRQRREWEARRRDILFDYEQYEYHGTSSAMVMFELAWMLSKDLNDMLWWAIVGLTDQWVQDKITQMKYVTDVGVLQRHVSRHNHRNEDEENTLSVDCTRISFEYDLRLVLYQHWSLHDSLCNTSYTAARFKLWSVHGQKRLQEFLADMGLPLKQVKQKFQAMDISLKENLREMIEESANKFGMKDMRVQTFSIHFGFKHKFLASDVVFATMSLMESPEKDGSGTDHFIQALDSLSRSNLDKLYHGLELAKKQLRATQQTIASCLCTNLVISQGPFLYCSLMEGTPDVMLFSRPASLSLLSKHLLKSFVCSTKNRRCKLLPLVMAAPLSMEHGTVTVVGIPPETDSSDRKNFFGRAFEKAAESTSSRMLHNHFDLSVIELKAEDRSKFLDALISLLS
Sequence of UniProt Q00536 (Q00536 whole entry, looked up): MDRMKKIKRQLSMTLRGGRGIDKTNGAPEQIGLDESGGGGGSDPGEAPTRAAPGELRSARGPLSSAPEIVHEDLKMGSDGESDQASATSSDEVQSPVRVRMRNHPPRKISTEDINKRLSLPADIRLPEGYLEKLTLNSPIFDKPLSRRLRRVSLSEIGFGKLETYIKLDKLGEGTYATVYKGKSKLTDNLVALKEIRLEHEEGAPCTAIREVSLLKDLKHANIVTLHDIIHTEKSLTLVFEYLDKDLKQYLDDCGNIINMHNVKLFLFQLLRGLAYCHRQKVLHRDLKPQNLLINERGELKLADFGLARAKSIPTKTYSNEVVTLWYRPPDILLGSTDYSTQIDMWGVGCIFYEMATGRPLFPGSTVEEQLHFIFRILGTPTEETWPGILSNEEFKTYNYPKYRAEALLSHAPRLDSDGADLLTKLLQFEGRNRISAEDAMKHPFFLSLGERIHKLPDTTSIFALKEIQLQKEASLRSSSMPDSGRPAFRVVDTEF
Sequence of UniProt Q9Y4P1 (Q9Y4P1 whole entry, looked up): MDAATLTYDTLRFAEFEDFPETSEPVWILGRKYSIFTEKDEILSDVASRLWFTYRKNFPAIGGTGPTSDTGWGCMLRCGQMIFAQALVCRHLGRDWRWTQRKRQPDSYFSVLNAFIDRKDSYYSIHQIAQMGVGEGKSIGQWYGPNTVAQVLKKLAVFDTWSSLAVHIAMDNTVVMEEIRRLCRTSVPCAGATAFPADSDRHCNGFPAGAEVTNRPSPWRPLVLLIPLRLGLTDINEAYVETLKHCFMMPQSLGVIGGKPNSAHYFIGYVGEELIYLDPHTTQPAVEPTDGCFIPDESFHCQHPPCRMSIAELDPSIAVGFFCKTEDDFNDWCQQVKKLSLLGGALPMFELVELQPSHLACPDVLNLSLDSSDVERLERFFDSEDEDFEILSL
Sequence of UniProt Q7L2Z9 (Q7L2Z9 whole entry, looked up): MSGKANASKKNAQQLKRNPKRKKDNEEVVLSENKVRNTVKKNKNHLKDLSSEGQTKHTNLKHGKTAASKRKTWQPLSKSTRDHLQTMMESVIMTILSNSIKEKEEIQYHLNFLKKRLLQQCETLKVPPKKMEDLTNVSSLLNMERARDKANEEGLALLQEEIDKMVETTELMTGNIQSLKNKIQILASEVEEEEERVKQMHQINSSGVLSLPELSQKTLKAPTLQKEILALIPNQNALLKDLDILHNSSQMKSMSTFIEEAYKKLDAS
Sequence of UniProt Q96JB5 (Q96JB5 whole entry, looked up): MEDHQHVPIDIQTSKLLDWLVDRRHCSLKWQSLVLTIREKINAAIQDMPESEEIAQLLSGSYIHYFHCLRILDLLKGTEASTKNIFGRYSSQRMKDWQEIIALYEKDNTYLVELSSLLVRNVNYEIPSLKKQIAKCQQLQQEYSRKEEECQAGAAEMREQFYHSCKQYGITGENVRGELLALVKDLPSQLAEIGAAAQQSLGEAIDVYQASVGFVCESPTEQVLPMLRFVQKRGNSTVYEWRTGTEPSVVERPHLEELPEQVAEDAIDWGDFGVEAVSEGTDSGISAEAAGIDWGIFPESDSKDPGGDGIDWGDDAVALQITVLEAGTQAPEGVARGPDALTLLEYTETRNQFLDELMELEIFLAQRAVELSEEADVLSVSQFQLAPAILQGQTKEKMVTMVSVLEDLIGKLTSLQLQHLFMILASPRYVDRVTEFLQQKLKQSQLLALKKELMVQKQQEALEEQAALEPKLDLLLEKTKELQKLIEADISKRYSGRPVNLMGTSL
Sequence of UniProt P08962 (P08962 whole entry, looked up): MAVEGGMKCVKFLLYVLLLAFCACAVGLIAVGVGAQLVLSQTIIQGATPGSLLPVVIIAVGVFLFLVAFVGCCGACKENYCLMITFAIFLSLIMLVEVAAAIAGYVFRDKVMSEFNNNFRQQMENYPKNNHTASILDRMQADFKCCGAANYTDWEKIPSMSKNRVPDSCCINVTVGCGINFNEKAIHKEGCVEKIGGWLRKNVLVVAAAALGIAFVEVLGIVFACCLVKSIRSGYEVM
Sequence of UniProt Q96ER9 (Q96ER9 whole entry, looked up): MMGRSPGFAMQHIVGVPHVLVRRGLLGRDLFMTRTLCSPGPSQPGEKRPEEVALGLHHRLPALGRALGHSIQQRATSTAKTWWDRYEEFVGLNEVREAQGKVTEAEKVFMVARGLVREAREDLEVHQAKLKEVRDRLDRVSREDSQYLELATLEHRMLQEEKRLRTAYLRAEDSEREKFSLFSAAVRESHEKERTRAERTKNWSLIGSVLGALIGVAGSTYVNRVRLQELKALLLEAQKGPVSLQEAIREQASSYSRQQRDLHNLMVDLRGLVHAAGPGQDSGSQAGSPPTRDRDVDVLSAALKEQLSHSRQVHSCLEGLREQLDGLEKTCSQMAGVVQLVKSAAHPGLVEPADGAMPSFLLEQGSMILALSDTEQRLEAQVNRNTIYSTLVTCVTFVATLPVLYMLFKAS
Sequence of UniProt P42574 (P42574 whole entry, looked up): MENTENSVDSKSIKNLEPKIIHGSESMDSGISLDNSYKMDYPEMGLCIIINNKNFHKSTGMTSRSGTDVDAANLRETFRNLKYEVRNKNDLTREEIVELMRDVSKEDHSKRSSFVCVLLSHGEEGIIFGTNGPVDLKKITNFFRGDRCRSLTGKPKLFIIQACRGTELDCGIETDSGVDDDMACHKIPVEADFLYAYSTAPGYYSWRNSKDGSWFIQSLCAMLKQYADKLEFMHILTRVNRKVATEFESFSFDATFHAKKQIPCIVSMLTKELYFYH
Sequence of UniProt Q9H3K6 (Q9H3K6 whole entry, looked up): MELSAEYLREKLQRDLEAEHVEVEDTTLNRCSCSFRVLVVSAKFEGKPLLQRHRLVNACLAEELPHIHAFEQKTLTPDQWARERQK

| Target | log2 fold change (erlotinib) | log2 fold change [1] | log2 fold change [2] | log2 fold change [3] | log2 fold change [4] | log2 fold change [5] | log2 fold change [6] | log2 fold change [7] | log2 fold change [8] | log2 fold change (IRAK-1-4 Inhibitor I) | log2 fold change (ibrutinib) | log2 fold change [9] | log2 fold change (ralimetinib) | log2 fold change [10] | log2 fold change [11] | log2 fold change [12] | log2 fold change [13] | log2 fold change [14] | log2 fold change [15] | log2 fold change [16] |
| --- | --- | --- | --- | --- | --- | --- | --- | --- | --- | --- | --- | --- | --- | --- | --- | --- | --- | --- | --- | --- |
| CASP3 (UniProt P42574) | -0.002 | -0.02 | 0.044 | -0.001 | 0.034 | 0.02 | -0.042 | 0.011 | 0.039 | -0.007 | 0.028 | -0.004 | 0.009 | 0.012 | -0.048 | -0.047 | -0.026 | 0.025 | -0.02 | -0.01 |
| CHCHD2 (UniProt Q9Y6H1) | -0.068 | -0.03 | -0.086 | 0.033 | -0.024 | 0.027 | 0.092 | 0.009 | 0.057 | -0.005 | -0.122 | -0.005 | -0.068 | 0.035 | 0.02 | 0.112 | 0.023 | -0.172 | -0.046 | 0.069 |
| CENPQ (UniProt Q7L2Z9) | -0.064 | -0.011 | 0.057 | 0.098 | 0.078 | 0.016 | 0.033 | -0.069 | 0.111 | -0.012 | 0.009 | 0.162 | 0.029 | -0.002 | 0.005 | 0.097 | -0.153 | -0.057 | -0.075 | 0.013 |
| CD63 (UniProt P08962) | -0.042 | 0.026 | -0.031 | 0.047 | 0.057 | -0.114 | -0.038 | 0.018 | -0.016 | 0.066 | -0.012 | -0.063 | 0.078 | -0.023 | 0.017 | 0.005 | 0.049 | 0 | 0.039 | 0.023 |
| CDK5RAP3 isoform 4 (UniProt Q96JB5) | 0.009 | -0.068 | -0.011 | -0.018 | 0.031 | -0.002 | -0.014 | -0.016 | 0.016 | 0.022 | -0.01 | -0.001 | -0.022 | -0.022 | -0.016 | 0.004 | 0.013 | 0.025 | 0.017 | 0.014 |
| CHD3 isoform 3 (UniProt Q12873) | 0.003 | -0.022 | -0.025 | -0.01 | 0.003 | 0.002 | -0.017 | -0.058 | 0.005 | -0.032 | -0.003 | 0.021 | -0.01 | -0.021 | -0.001 | 0.019 | -0.018 | 0 | -0.013 | 0.007 |
| BRAT1 (UniProt Q6PJG6) | 0.05 | -0.01 | -0.052 | 0.006 | 0.026 | 0.03 | -0.075 | 0.003 | -0.013 | -0.013 | 0.002 | 0.013 | 0.005 | -0.038 | -0.001 | -0.028 | 0 | -0.006 | -0.015 | 0.019 |
| CDC7 (UniProt O00311) | -0.032 | 0.038 | 0.038 | -0.109 | -0.324 (active) | -0.006 | -0.027 | -0.003 | -0.096 | 0.032 | 0.04 | 0.09 | 0.014 | 0.028 | 0.047 | 0.066 | -0.011 | 0.05 | -0.002 | -0.07 |
| CCDC51 (UniProt Q96ER9) | 0.03 | -0.08 | -0.047 | -0.024 | -0.005 | 0.067 | -0.07 | 0.005 | 0.029 | -0.041 | 0.056 | 0.011 | -0.012 | 0.036 | -0.011 | 0.025 | 0.011 | -0.013 | 0.033 | 0.013 |
| BMS1 (UniProt Q14692) | -0.029 | -0.089 | -0.027 | 0.028 | -0.046 | 0.034 | 0.039 | 0.006 | 0.01 | -0.01 | 0.095 | 0.018 | 0.018 | -0.041 | -0.008 | -0.011 | 0.007 | 0.049 | 0.034 | 0.032 |
| CDKN2AIP (UniProt Q9NXV6) | -0.047 | 0.067 | 0.072 | -0.01 | -0.074 | -0.006 | -0.079 | -0.038 | 0 | 0.048 | -0.003 | -0.038 | -0.013 | 0.029 | -0.04 | -0.009 | 0.03 | 0.004 | -0.019 | -0.009 |
| BOLA2 (UniProt Q9H3K6) | 0.008 | 0.078 | -0.112 | -0.007 | 0.032 | 0.01 | 0.039 | 0.034 | 0.006 | 0.013 | -0.01 | 0.02 | -0.025 | 0.008 | -0.025 | -0.059 | 0.038 | -0.029 | -0.022 | 0.039 |
| ATG4B (UniProt Q9Y4P1) | 0.012 | 0.002 | -0.022 | -0.024 | 0.028 | -0.019 | -0.007 | 0.008 | -0.004 | 0.019 | 0.037 | 0.021 | 0.016 | -0.028 | -0.019 | -0.014 | 0.033 | 0.005 | 0.046 | 0.013 |
| CDK16 isoform 2 (UniProt Q00536) | -0.061 | 0.002 | 0.016 | 0 | -0.005 | -0.017 | 0.151 | 0.004 | -0.007 | 0.03 | 0.025 | 0.28 | 0.016 | 0.009 | -0.089 | -0.023 | -0.007 | -0.037 | -0.024 | -0.141 |
| CDC45 isoform 3 (UniProt O75419) | 0.035 | -0.008 | -0.065 | 0.029 | -0.005 | -0.022 | -0.017 | -0.014 | -0.004 | 0.066 | 0.034 | 0.045 | 0.014 | 0.021 | -0.005 | 0.036 | -0.006 | -0.032 | 0.031 | -0.004 |
